Laboratory results as given in the supplement of paper PMC4466140.

Assays:
Experiment in all cases: SPOT peptide array binding signal intensity (averaged, normalized) (arbitrary units (background-subtracted, floor 0; scale differs between SH3 domains)); higher = stronger binding of the SH3 domain to the peptide
[1] = molecular target: CaNbp2
Outline: (§1)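 To measure binding, SH3 domains from four yeast species were fused to GST, expressed in E. coli BL21(DE3) and purified on glutathione Sepharose. Each domain was incubated at 10 μg/ml overnight at 4°C on cellulose membranes with synthetic 15-mer peptides whose cysteines were replaced by serines. Anti-GST antibody, an HRP anti-mouse secondary and luminol were used for detection, and images were quantified with Genespotter. Reported binding signal is normalized, background-subtracted spot intensity averaged over replicates, in arbitrary units that differ between domains.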

[2] = molecular target: CaRvs167
Outline: as §1

[3] = molecular target: CaRvs167-3
Outline: as §1

[4] = molecular target: CaSho1
Outline: as §1

[5] = molecular target: CaSla1-D1-D2
Outline: as §1

[6] = molecular target: CaSla1-D3
Outline: as §1

[7] = molecular target: ScAbp1
Outline: as §1

[8] = molecular target: ScBbc1
Outline: as §1

[9] = molecular target: ScBem1-D1
Outline: as §1

[10] = molecular target: ScBzz1-D1
Outline: as §1

[11] = molecular target: ScBzz1-D2
Outline: as §1

[12] = molecular target: ScCyk3
Outline: as §1

[13] = molecular target: ScFus1
Outline: as §1

[14] = molecular target: ScHof1
Outline: as §1

[15] = molecular target: ScHse1
Outline: as §1

[16] = molecular target: ScLsb1
Outline: as §1

[17] = molecular target: ScLsb2
Outline: as §1

[18] = molecular target: ScLsb3
Outline: as §1

[19] = molecular target: ScLsb4
Outline: as §1

[20] = molecular target: ScMyo3
Outline: as §1

[21] = molecular target: ScMyo5
Outline: as §1

[22] = molecular target: ScNbp2
Outline: as §1

[23] = molecular target: ScPex13
Outline: as §1

[24] = molecular target: ScRvs167
Outline: as §1

[25] = molecular target: ScSho1
Outline: as §1

[26] = molecular target: ScSla1-D1-D2
Outline: as §1

[27] = molecular target: ScSla1-D3
Outline: as §1

[28] = molecular target: SpAbp1-D1
Outline: as §1

[29] = molecular target: SpBbc1
Outline: as §1

[30] = molecular target: SpBzz1-D1
Outline: as §1

[31] = molecular target: SpBzz1-D2
Outline: as §1

[32] = molecular target: SpCyk3
Outline: as §1

[33] = molecular target: SpHof1
Outline: as §1

[34] = molecular target: SpHof1-2
Outline: as §1

[35] = molecular target: SpHof1-3
Outline: as §1

[36] = molecular target: SpHse1
Outline: as §1

[37] = molecular target: SpLsb1
Outline: as §1

[38] = molecular target: SpLsb4
Outline: as §1

[39] = molecular target: SpMyo1
Outline: as §1

[40] = molecular target: SpNbp2
Outline: as §1

[41] = molecular target: SpPex13
Outline: as §1

[42] = molecular target: SpRvs167
Outline: as §1

[43] = molecular target: SpSla1-D1-D2
Outline: as §1

[44] = molecular target: SpSla1-D3
Outline: as §1

## AAHKTKPSIPPKKVE
[1]
  SPOT peptide array binding signal intensity: ≤ 0
[2]
  SPOT peptide array binding signal intensity: 1.67
[3]
  SPOT peptide array binding signal intensity: ≤ 0
[4]
  SPOT peptide array binding signal intensity: ≤ 0
[5]
  SPOT peptide array binding signal intensity: 282
[6]
  SPOT peptide array binding signal intensity: 3.25
[7]
  SPOT peptide array binding signal intensity: 907
[8]
  SPOT peptide array binding signal intensity: ≤ 0
[9]
  SPOT peptide array binding signal intensity: ≤ 0
[10]
  SPOT peptide array binding signal intensity: 3.5
[11]
  SPOT peptide array binding signal intensity: 1.5
[12]
  SPOT peptide array binding signal intensity: ≤ 0
[13]
  SPOT peptide array binding signal intensity: ≤ 0
[14]
  SPOT peptide array binding signal intensity: 0.5
[15]
  SPOT peptide array binding signal intensity: ≤ 0
[16]
  SPOT peptide array binding signal intensity: 0.25
[17]
  SPOT peptide array binding signal intensity: 0.5
[18]
  SPOT peptide array binding signal intensity: 144
[19]
  SPOT peptide array binding signal intensity: 13.5
[20]
  SPOT peptide array binding signal intensity: 8.5
[21]
  SPOT peptide array binding signal intensity: 2
[22]
  SPOT peptide array binding signal intensity: ≤ 0
[23]
  SPOT peptide array binding signal intensity: 7
[24]
  SPOT peptide array binding signal intensity: 3.17
[25]
  SPOT peptide array binding signal intensity: 6
[26]
  SPOT peptide array binding signal intensity: ≤ 0
[27]
  SPOT peptide array binding signal intensity: 2.5
[28]
  SPOT peptide array binding signal intensity: 282
[29]
  SPOT peptide array binding signal intensity: ≤ 0
[30]
  SPOT peptide array binding signal intensity: 311
[31]
  SPOT peptide array binding signal intensity: ≤ 0
[32]
  SPOT peptide array binding signal intensity: ≤ 0
[33]
  SPOT peptide array binding signal intensity: 0.25
[34]
  SPOT peptide array binding signal intensity: 6
[35]
  SPOT peptide array binding signal intensity: 3
[36]
  SPOT peptide array binding signal intensity: 32.8
[37]
  SPOT peptide array binding signal intensity: 11.5
[38]
  SPOT peptide array binding signal intensity: 4
[39]
  SPOT peptide array binding signal intensity: ≤ 0
[40]
  SPOT peptide array binding signal intensity: 12.5
[41]
  SPOT peptide array binding signal intensity: 1
[42]
  SPOT peptide array binding signal intensity: 9.5
[43]
  SPOT peptide array binding signal intensity: 4
[44]
  SPOT peptide array binding signal intensity: 2.5
